Consider five molecules from PubChem BioAssay (NCI).

Assay in all cases: NCI-60 one-dose screen, 48 h (100 = growth as untreated, 0 = no growth, -100 = all killed)
Common to all, as to details: 10 µM unless noted

For experiment [1], the system named is HCT-15 colon.
For experiment [2], the system named is HT29 colon.
Experiment [3] deals with SNB-75 CNS.
In experiment [4] the test system is SNB-19 CNS.
For experiment [5], the system named is U251 CNS.
Experiment [6] deals with PC-3 prostate.
Experiment [7] has as its system SK-MEL-5 melanoma.
Experiment [8] concerns UACC-62 melanoma.
Experiment [9] concerns LOX IMVI melanoma.
Experiment [10] concerns SK-MEL-2 melanoma.
The test system of experiment [11] is EKVX NSCLC.
Experiment [12] relates to SN12C renal.
Experiment [13] concerns UO-31 renal.
Experiment [14] deals with TK-10 renal.
Experiment [15] relates to CAKI-1 renal.
Experiment [16] relates to A498 renal.
Experiment [17] relates to CCRF-CEM leukemia.
Experiment [18] has as its system MOLT-4 leukemia.
The subject of experiment [19] is SK-MEL-28 melanoma.
In experiment [20] the test system is ACHN renal.

Where “and” joins values, the source holds several entries; their conditions need not be identical. Equal values may be shown once. About 83,000 compounds went through this panel and 20% of them were active in at least one assay; those are over-represented in the sample as a whole.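 Negative percent growth values reflect cell death: -40 means 40% of the cells present at the start died, and -100 means all died.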 Calls of active or inactive are those of the source. The calls were made as follows: active = growth percent below 10; inactive = the rest.

For `Oc1nc(NCCc2ccccc2)sc1/C=C1\C=Nc2ncccc21`, the growth in experiment [1] is 33.5% (inactive) and 36.5% (inactive); in experiment [2], 27.8% (inactive) and 30.6% (inactive); in experiment [3], -13.3% (active) and -10.9% (active); in experiment [4], 12.1% (inactive); in [5], 7.63% (active) and 15.8% (inactive); in [6] it was 19.2% (inactive) and 25.9% (inactive). In addition, the growth in experiment [7] is -0.16% (active) and 14.5% (inactive); in [8], -1.3% (active) and -1.44% (active); in [9] it was 8.25% (active) and 16.3% (inactive); in experiment [10] it was -4.61% (active) and 28.8% (inactive); in experiment [11], 40.9% (inactive) and 46% (inactive); in experiment [12] it was 33.5% (inactive) and 15.9% (inactive). Besides, the growth is 36.6% (inactive) and 25.2% (inactive) in experiment [13]; 18.8% (inactive) and 34.2% (inactive) in experiment [14]; 54.8% (inactive) and 37.4% (inactive) in experiment [15]; -21.3% (active) and -7.55% (active) in [16]; 5.53% (active) and 9.93% (active) in experiment [17]; 8.59% (active) and 11.4% (inactive) in experiment [18].

In the case of `O=C(O)C1(C(=O)O)CCC1.[NH2-].[NH2-].[Pt+2]`, the growth in [1] was 102% (inactive) and 103% (inactive); in experiment [2] it was 106% (inactive) and 89.3% (inactive); in [3] it was 84.7% (inactive) and 88.6% (inactive); in experiment [4], 94.6% (inactive) and 99.2% (inactive); in experiment [5], 102% (inactive) and 94.1% (inactive); in experiment [6], 93.6% (inactive) and 78.5% (inactive). For the same molecule, the growth is 101% (inactive) and 94.1% (inactive) in experiment [7]; 96.1% (inactive) and 95.3% (inactive) in experiment [8]; 112% (inactive) in experiment [19]; 97.8% (inactive) and 104% (inactive) in [10]; 97.1% (inactive) and 106% (inactive) in [11]; 102% (inactive) and 103% (inactive) in [12]. In addition, the growth is 75.6% (inactive) and 103% (inactive) in [13]; 111% (inactive) and 104% (inactive) in experiment [14]; 88% (inactive) and 81.1% (inactive) in [15]; 111% (inactive) and 98.4% (inactive) in [16]; 90.8% (inactive) in [17]; 113% (inactive) and 67% (inactive) in experiment [18].

Take `COC(=O)[C@H]1CCCN1C(=O)C1CCCN1C(=O)[C@@H](Cc1ccccc1)NC(=S)Nc1cc(C(F)(F)F)cc(C(F)(F)F)c1` (stereo not given in full): the growth in experiment [1] was 95.8% (inactive) and 75.5% (inactive); in experiment [2], 111% (inactive) and 72.6% (inactive); in experiment [3], 85.4% (inactive) and 73.3% (inactive); in experiment [4], 92.1% (inactive) and 86.7% (inactive); in [5], 98.8% (inactive) and 77% (inactive); in [6] it was 101% (inactive) and 53.3% (inactive). The growth was 100% (inactive) and 88.2% (inactive) in experiment [7]; 94.7% (inactive) and 90.3% (inactive) in experiment [8]; 103% (inactive) and 88.1% (inactive) in experiment [9]; 109% (inactive) and 103% (inactive) in experiment [10]; 96.1% (inactive) and 84% (inactive) in experiment [12]; 94.6% (inactive) and 59.1% (inactive) in experiment [13]. Moreover, the growth in experiment [14] was 114% (inactive) and 90% (inactive); in experiment [20], 98.4% (inactive) and 85.6% (inactive); in experiment [16], 96.6% (inactive) and 81.4% (inactive); in [17], 106% (inactive) and 72.2% (inactive); in experiment [18], 91.3% (inactive) and 42.9% (inactive).

For `Oc1ccc(/C=C/c2ccccc2)cc1`, the growth was 67.1% (inactive) and 68.2% (inactive) in experiment [1]; 104% (inactive) and 84.8% (inactive) in experiment [2]; 68.7% (inactive) and 83.4% (inactive) in experiment [3]; 84.1% (inactive) and 91.2% (inactive) in experiment [4]; 67.7% (inactive) and 53.5% (inactive) in [5]; 70% (inactive) and 43.8% (inactive) in [6]. For the same molecule, the growth in [7] is 56.1% (inactive) and 55.7% (inactive); in experiment [8], 56.3% (inactive) and 53.4% (inactive); in [9], 55.6% (inactive) and 68.9% (inactive); in experiment [10], 98.4% (inactive) and 98.8% (inactive); in experiment [11], 76.9% (inactive) and 108% (inactive); in experiment [12] it was 74.5% (inactive) and 72.4% (inactive). The growth in experiment [13] is 17.8% (inactive) and 11.6% (inactive); in experiment [14] it was 92.9% (inactive) and 65.1% (inactive); in experiment [20], 17.3% (inactive) and 16.2% (inactive); in [15] it was 6.76% (active); in [16] it was 83.1% (inactive) and 59.4% (inactive); in [17], 33.5% (inactive) and 33.3% (inactive). For the same molecule, the growth in experiment [18] was 61.6% (inactive) and 47.5% (inactive).

Regarding `O=C1c2c(O)cc(O)cc2OC(c2ccc(O)c(O)c2)C1O` (stereo not given), the growth was 108% (inactive) in experiment [1]; 110% (inactive) in [2]; 96.1% (inactive) in [3]; 101% (inactive) in [4]; 102% (inactive) in experiment [5]; 96.4% (inactive) in experiment [6]. Further, the growth in experiment [7] was 104% (inactive); in [8] it was 106% (inactive); in experiment [19] it was 108% (inactive); in experiment [10], 105% (inactive); in [11] it was 119% (inactive); in experiment [12], 104% (inactive). The growth is 104% (inactive) in experiment [14]; 105% (inactive) in experiment [20]; 118% (inactive) in [15]; 107% (inactive) in experiment [16]; 97.7% (inactive) in [17]; 107% (inactive) in experiment [18].
